Key:
CHO = assay: % viability of CHO cells (MTT); higher = less toxic; details: 48 h
How it was run: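 Viability was given as a percentage of untreated cells and measured colorimetrically by the tetrazolium (MTT) assay. Before this, CHO cells at 10^6 cells/well in 200 µL attached overnight, then received fresh medium containing compound at 2 or 20 µM for 48 h.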

HepG2-A16-CD81 = assay: % inhibition of HepG2 viability (CellTiter-Glo); higher = more toxic; details: 5 µM;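 also: HepG2-A16-CD81 hepatoma cells plated as in the liver-stage assay but without sporozoites, with DMSO wells as negative and 25 µM puromycin as positive control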
[1] = test system: Plasmodium falciparum NF54 stage IV/V gametocytes; assay: % inhibition of gametocyte viability (PrestoBlue); higher = more inhibition; details: 48 h
How it was run: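 Values are percent inhibition of gametocyte viability, normalised to vehicle and kill controls in a single run. Stage IV/V NF54 gametocytes (2% gametocytaemia, 5% haematocrit, 100 µL/well) were held with compound at 1 or 5 µM for 48 h at 37 °C, stationary and hypoxic. Viability was read as 612 nm fluorescence on 70 µL of supernatant after a 2 h incubation with 10 µL PrestoBlue.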

[2] = test system: Plasmodium falciparum NF54 asexual blood stage; assay: % inhibition of asexual blood stage proliferation (pLDH); higher = more inhibition; details: 72 h
How it was run: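 Using 96-well plates, the screen was run twice on separate occasions with Plasmodium falciparum NF54 ring-stage cultures at 1% haematocrit and 2% parasitaemia. Each culture was exposed to compound at 2 or 20 µM for 72 h at 37 °C under a gas mix of 4% CO2, 3% O2 and 93% N2. After incubation, the parasite lactate dehydrogenase assay was read colorimetrically at 620 nm. From this readout, percent inhibition of asexual proliferation was derived against control wells.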

[3] = test system: Plasmodium falciparum NF54 stage IV/V gametocytes; assay: % inhibition of gametocyte viability (ATP bioluminescence); higher = more inhibition; details: 24 h
How it was run: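 Viability of stage IV/V NF54 gametocytes is given as percent inhibition, normalised to control wells in a single run. Gametocytes enriched on density gradients were seeded at 30,000 per well in 96-well plates with compound at 1 or 5 µM and held at 37 °C for 24 h. ATP was then read with the Promega BacTiter Glo bioluminescence system.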

[4] = test system: Plasmodium falciparum NF54 stage IV/V gametocytes; assay: % inhibition of gametocyte viability (luciferase reporter); higher = more inhibition; details: 48 h
How it was run: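 Stage IV/V gametocytes of the NF54-Pfs16-GFP-Luc line (2% gametocytaemia, 2% haematocrit) were exposed to compound at 1 or 5 µM. Incubation was 48 h at 37 °C, stationary and hypoxic. Luminescence was read on 30 µL lysate plus 30 µL Promega luciferin substrate on a GloMax-Multi+ reader with 10 s integration. Percent inhibition was normalised to DMSO and kill controls from a single run.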

SMILES | % viability of CHO cells (CHO; 2 µM) | % viability of CHO cells (CHO; 20 µM) | % inhibition of HepG2 viability (HepG2-A16-CD81) | % inhibition of gametocyte viability ([1]; 1 µM) | % inhibition of gametocyte viability ([1]; 5 µM) | % inhibition of asexual blood stage proliferation ([2]; 2 µM) | % inhibition of asexual blood stage proliferation ([2]; 20 µM) | % inhibition of gametocyte viability ([3]; 1 µM) | % inhibition of gametocyte viability ([3]; 5 µM) | % inhibition of gametocyte viability ([4]; 1 µM) | % inhibition of gametocyte viability ([4]; 5 µM)
c1cc(CN2CCCNCCNCCCNCC2)ccc1CN1CCCNCCNCCCNCC1 | 104% | 109% | -0.261% | 7.81% | 31% | 16.7% | 34.9% | 6.22% | < 0% | < 0% | < 0%
CC[C@@H]1C(=O)OC[C@@H]1Cc1cncn1C | 111% | 110% | -1.73% | < 0% | < 0% | 5.57% | 14.4% | < 0% | < 0% | < 0% | 10.7%
Cc1cc(C2CCCCC2)n(O)c(=O)c1 | 95.2% | 69.7% | 13.4% | < 0% | 58.2% | 9.8% | 77.8% | 36.1% | < 0% | < 0% | < 0%
CC(C)(C)NC(=O)[C@@H]1CN(Cc2cnc3occc3c2)CCN1C[C@@H](O)C[C@@H](Cc1ccccc1)C(=O)N[C@H]1c2ccccc2C[C@H]1O | 99.9% | 78.9% | 4.33% | 30.9% | 51.4% | 55.2% | 55.9% | 1.91% | < 0% | 2.7% | 15.5%
O=C(NNC(=S)Nc1ccc(Cl)cc1)c1ccncc1 | 116% | 76.6% | 4.57% | 6.58% | < 0% | 3.73% | -4.99% | < 0% | < 0% | < 0% | < 0%
NC(=O)[C@@H]1CC[C@@H]2CN1C(=O)N2OS(=O)(=O)O | 82.9% | 117% | 4.71% | < 0% | < 0% | 30.8% | 16.5% | 1.17% | < 0% | < 0% | 1.87%
CCCCCCC1c2ccc(O)cc2Oc2cc(O)ccc21 | 80.1% | 49.3% | 11.4% | 5.99% | < 0% | -7.32% | 12.9% | 4.64% | 15.4% | < 0% | < 0%
CC(Oc1ccc(Cl)cc1Cl)C(=O)NCc1ccc2c(c1)OCO2 (centres undefined) | – | – | – | < 0% | 35.3% | -4.14% | -3.59% | < 0% | < 0% | < 0% | < 0%
Oc1cccc(C(Nc2nccs2)c2ccc3cccnc3c2O)c1 (centres undefined) | 57.5% | 42.1% | 9.72% | 24.1% | 65.5% | 80% | 91.8% | < 0% | 59.3% | 7.2% | 57.3%
COc1cc(NCc2ccc3nc(N)nc(N)c3c2C)cc(OC)c1OC | 109% | 47.7% | 17.2% | < 0% | < 0% | 40.8% | 88.6% | < 0% | < 0% | < 0% | < 0%
[N-]=[N+]=N[C@H]1C[C@H](n2ccc(=O)[nH]c2=O)O[C@@H]1CO | 109% | 102% | -1.43% | 6.88% | 16.8% | -15.7% | 43.2% | 3% | < 0% | 11.1% | < 0%
COc1ccc2sc3c(c2c1)NC(C)CNC3=O (centres undefined) | 97.2% | 115% | 33.6% | < 0% | < 0% | 38.3% | 40.7% | < 0% | < 0% | 0.316% | < 0%
CC1CN(c2ncnc3c2c(-c2ccccc2)cn3-c2ccc(F)cc2)CC(C)O1 (centres undefined) | 82.6% | 122% | 6.07% | 17.3% | 1.77% | 75.6% | 95.5% | < 0% | < 0% | < 0% | < 0%
O=S(=O)(Nc1cccc2cccnc12)c1ccccc1 | 85% | 121% | 5.35% | 4.79% | < 0% | 8.89% | 70% | < 0% | < 0% | < 0% | < 0%
CCCCSc1nc(N)c2[nH]c(=O)c(=O)n(Cc3ccccc3)c2n1 | 114% | 55.2% | 4.02% | 1.71% | 21.9% | 14.9% | 14.6% | < 0% | < 0% | < 0% | < 0%
N#CCN1C(=O)COc2cc(F)c(N3C(=O)c4ccccc4C3=O)cc21 | 91.1% | 99.3% | -3.69% | 3.4% | 2.45% | 8.98% | 14.8% | < 0% | < 0% | < 0% | 14.5%
CC(=O)N1CCN(c2ccc(OCC3COC(Cn4ccnc4)(c4ccc(Cl)cc4Cl)O3)cc2)CC1 (centres undefined) | 105% | 60.1% | 0.653% | 6.22% | < 0% | 2.92% | 64.4% | < 0% | < 0% | < 0% | < 0%
NC(=O)C(c1ccccc1)(c1ccccc1)[C@H]1CCCN(CCc2ccc3c(c2)CCO3)C1 | 91.2% | -0.304% | 1.31% | 33.7% | 14% | -5.36% | 68.4% | < 0% | < 0% | 12% | < 0%
C=C(C)[C@@H]1CC[C@]2(C(=O)O)CC[C@]3(C)[C@H](CC[C@@H]4[C@@]5(C)CC[C@H](O)C(C)(C)[C@@H]5CC[C@]43C)[C@@H]12 | 98.8% | 111% | 27.7% | 26.9% | 19.3% | 36.2% | 67.2% | 12.2% | 8.94% | 3.4% | < 0%
COc1cc(Cc2cnc(N)nc2N)cc(OC)c1OC | 111% | 126% | 1.34% | 4.58% | 22.2% | 23.4% | 33.1% | 0.869% | < 0% | < 0% | < 0%
O=C(Nc1ccc(Cl)c(C(F)(F)F)c1)C(CCCl)C(=O)Nc1ccc(Cl)c(C(F)(F)F)c1 | 84% | 93.6% | 5.66% | < 0% | < 0% | 19.9% | 27.7% | < 0% | < 0% | < 0% | < 0%
COc1ccc(C)cc1NC(=O)c1ccc(S(=O)(=O)N2CCCCC2)cc1 | 128% | 156% | 6.14% | 0.335% | 3.85% | 1.42% | 32.8% | < 0% | < 0% | < 0% | < 0%

From the supplement of paper PMC7801607
